# In the library only some 7.3% were active in any assay of this set; here they are far more common.
# RORg inh: qHTS for inhibitors of ROR gamma transcriptional activity; Nuclear receptor ROR-gamma (Mus musculus), P51450; Drosophila S2 Gal4-RORgamma UAS-luciferase reporter, 20 h; Potency, µM (top dose mostly 53.6 µM), for the others: top-dose activity change, negative = inhibition, usual class: inhibitors; actives 5.4% (n = 310,000); also: nearly all actives have a fitted effect of over 60% in size
#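 Using a luciferase readout, inhibitors were identified by reduced reporter activity in Drosophila cells coexpressing a copper-inducible Gal4–ROR gamma fusion and UAS-driven Photinus luciferase, incubated 20 hr after 700 uM copper sulfate.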
# Tau fibril ThT: qHTS for Inhibitors of Tau Fibril Formation, Thioflavin T Binding. Microtubule-associated protein tau (Homo sapiens), P10636. recombinant tau K18 P301L, heparin-induced fibrillization, ThT fluorescence. Potency, µM (top dose mostly 57.4 µM), for inactives: top-dose activity, negative = inhibition, most hits filed as inhibitors. actives 2.1% (n = 270,000). AID 1460, 2008; also: nearly all actives have a fitted effect of over 55% in size
# Target sequence (P10636 561-689 P618L limits assumed): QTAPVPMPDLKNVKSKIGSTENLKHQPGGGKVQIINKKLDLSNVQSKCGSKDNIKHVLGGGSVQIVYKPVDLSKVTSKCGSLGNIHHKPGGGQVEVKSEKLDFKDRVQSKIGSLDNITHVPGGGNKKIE
#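 Using a mix of unlabeled (15 uM) and Alexa 594-labeled (0.24 uM) tau K18 P301L, heparin-triggered fibrillization over 6 hr at 37 C was scored by ThT fluorescence.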
# Gal4-VP16 FLuc: VP16 counterscreen qHTS for inhibitors of ROR gamma transcriptional activity. Drosophila S2 Gal4-VP16 UAS-luciferase, luminescence, 20 h. Potency, µM (highest dose often 53.6 µM), for the others: at the highest dose activity, negative = inhibition, actives largely listed as inhibitors. actives 3.5% (n = 310,000);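 also: Gal4-VP16 expression switched on by copper sulfate through the metallothionein promoter; nearly all actives have a fitted effect of over 50% in size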
# Tau fluor counter: Counterscreen qHTS for Inhibitors of Tau Fibril Formation, Fluorescence Polarization. tau K18 P301L Alexa594 fluorescence, heparin fibrillization. AID 1463, 2008. Potency, µM (doses to about 57.7 µM), for inactives: at the highest dose activity change, negative = decrease. actives 0.93% (n = 280,000); also: nearly all actives have a fitted effect of over 55% in size
#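 Human tau K18 P301L (15 uM unlabeled, 0.24 uM Alexa 594-labeled) in 100 mM sodium acetate pH 7 with 20 uM heparin, 6 hr at 37 C. ThT 30 uM added, 1 hr ambient; Alexa 594 FP and total fluorescence read at 555/632 nm.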
# Tau FP inhib: qHTS for Inhibitors of Tau Fibril Formation, Fluorescence Polarization; Microtubule-associated protein tau (Homo sapiens), P10636; K18 P301L tau heparin fibrillization, Alexa594 FP, 6 h; actives 0.39% (n = 280,000); Potency, µM (doses to about 57.7 µM), without a hit: at the highest dose activity, negative = inhibition, usual class: inhibitors; AID 1468, 2008; also: nearly all actives have a fitted effect of over 55% in size
#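 K18 P301L tau (15 uM unlabeled/0.24 uM Alexa 594-labeled, final) + compound + heparin 20 uM final; 100 mM NaOAc pH 7; 6 hr 37 C; ThT 30 uM final added, 1 hr RT; FP ex 555/em 632 nm.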
# Starred values were filed as active, the others as inactive; ? = inconclusive; / = no result shown; [ ] = remark or other dose. Calls follow the shape of the dose curve; as a rule, active = well fitted curve in the direction sought with a large enough effect; inconclusive = small, poorly fitted or top-dose-only effect, or another doubt; inactive = no such curve, though single readings can be large; an effect the other way counts as inactive or inconclusive. % is scaled to controls: 0 for no effect and ±100 for the full control effect; potency is read from the fitted curve at half-maximal effect.
SMILES,RORg inh,Tau fibril ThT,Gal4-VP16 FLuc,Tau fluor counter,Tau FP inhib
O=C(NCc1ccccc1F)C1CCN(c2nnc(-n3cccc3)s2)CC1,/,?,/,-13%,-2%
Cc1ccc(NC(=O)c2ccccc2)cc1,13%,?,?,-10%,-4%
CCNc1ncc2nc(-c3cccc(C#N)c3)c(=O)n(Cc3cccc(OC)c3)c2n1,-2%,/,4%,/,/
Cc1ccc(NC(=O)C2CCN(S(=O)(=O)c3ccc4c(c3)CCCC(=O)N4)CC2)c(Cl)c1,/,0%,/,-8%,-5%
O=S(=O)(c1ccc(Cl)c(Cl)c1)c1snnc1-c1ccccc1,20µM*,?,?,-27%,-7%
CCOC(=O)C1CCN(C2CCN(C(=O)c3oc4c(C)c(C)ccc4c3C)CC2)CC1,-2%,/,0%,/,/
COC(=O)CCCSc1nccn1-c1ccccc1,0%,-1%,-14%,3%,-2%
COc1cccc(C(=O)Oc2c(CN3CCOCC3)cc(Cl)c3cccnc23)c1,2.8µM*,-20%,4.5µM*,-20%,5%
COc1ccc(OCC(=O)Nc2nc3c(s2)CCCC3)cc1,-36%,/,10%,/,/
Cc1nnc(NC(=O)c2oc3c(ccc4ccccc43)c2C)s1,13µM*,-16%,-5%,-8%,-3%
C=CCN(CC=C)C(=O)c1c(OC)cccc1OC,22%,-6%,-7%,-8%,-2%
CCOc1cc(NC(=S)NCc2ccco2)c(OCC)cc1NC(C)=O,-22%,-7%,0%,-16%,-11%
Cc1ccc(C(N)=S)c(C)c1,20µM*,-5%,?,-5%,-1%
CCOc1ccc(S(=O)(=O)N2CCCC(C(=O)NCCN3CCOCC3)C2)cc1Cl (centres undefined),9%,/,15%,/,/
O=C(CCCN1CCN2CCCC2C1)c1ccc(F)cc1 (centres undefined),-10%,/,-1%,/,/
Cc1cccc(-n2c(SCC(=O)Nc3ccccc3C)nc3c(oc4ccccc43)c2=O)c1,/,0%,/,-15%,-12%
CCCN1C(=O)/C(=C/c2ccc(C)s2)NC1=S,5.6µM*,?,10µM*,?,11%
COc1ccc(C(=O)N/N=C\c2ccoc2)cc1,-20%,/,1%,/,/
Cc1ccc(SCCNC(=S)Nc2ccccc2)cc1,0.79µM*,2%,1µM*,?,-5%
Cc1ccc(C(C)C)c(OCC(O)CN2CCc3ccccc3C2)c1 (centres undefined),-6%,/,22µM*,/,/
O=C(Nc1ncnc2c1ncn2[C@@H]1O[C@@H]2COP(=O)(O)O[C@H]2[C@H]1O)c1ccccc1,-10%,/,-4%,/,/
CCOc1ccc(CCNC(=O)CCCc2cc(-c3ccc(OCC)cc3)on2)cc1,/,?,/,-11%,-5%
N#CC1=C2SCN(C3CCCCC3)CN2C(=O)CC1c1ccc(Br)cc1 (centres undefined),/,?,/,-28%,?
COc1ccc(C(=O)Nc2ccc3nc(N4CCC(C)CC4)cc(C)c3c2)cc1,/,?,/,5µM*[quencher],-7%
CCCCC(=O)OCC(=O)[C@]1(O)Cc2c(O)c3c(c(O)c2[C@H](OC2CC(NC(=O)C(F)(F)F)C(O)C(C)O2)C1)C(=O)c1c(OC)cccc1C3=O (some centres undefined),-30%[10 µM],/,-13%,/,/
COc1ccc2ccccc2c1C1CC(=O)N2CN(C3CCCCC3)CSC2=C1C#N (centres undefined),-34%,28µM*,8%,-23%,?
CC(C)(C)S(=O)(=O)c1ccc2nc3c(n2c1)CCCC3,-26%,-8%,-5%,0%,4%
c1ccc(CCSc2nccn2-c2ccccc2)cc1,10µM*,-12%,-6%,-3%,-12%
Cc1ccc(/C=N/NC(=O)c2ccoc2C)s1,?,-2%,?,13%,3%
O=C(N=Nc1c(O)[nH]c2ccccc12)c1cc(-c2ccc(F)cc2)n[nH]1,-23%,2.2µM*,-3%,-16%,-3%
